Test results as given in PubChem BioAssay (Tox21).
Inconclusive results are not listed. A call without a number means that no potency is given here. A structure can be active in one record and inactive in another. Active and inactive are the calls of the source. Calls come from the whole dose curve; as a rule, active = well fitted activation curve with a large enough effect in the signal ratio in the repeat runs (not every such curve was filed as active); inconclusive = weak or mixed curves; inactive = flat fitted curve, though single readings scatter; the % refers to the signal ratio.

Experiment: qHTS assay to identify small molecule agonists of the TGF-beta/Smad signaling pathway (AID 1346859)
Settings: SBE-bla HEK293T, TGF-beta/Smad beta-lactamase reporter, 5 h; series mostly up to 76.8 µM; activation: at the top concentration
Excerpt: U.S. Tox21 Program National Center for Advancing Translational Sciences [NCATS] NIH Chemical Genomics Center [NCGC] U.S. Environmental Protection Agency [EPA] National Institutes of Environmental Health Sciences [NIEHS] National Toxicology Program [NTP] U.S. Food and Drug Administration [FDA] Tox21 Assay Overview: Transforming growth factor beta (TGF-beta) superfamily consists of a large number of structurally related dimeric proteins that act as hormones or local mediators in regulating a wide range of biological functions. This superfamily includes TGF-betas themselves, the bone morphogenetic proteins (BMPs) and the activins. These ligands induce oligomerization of serine/threonine receptor kinases and phosphorylate the cytoplasmic signaling molecules of Smad protein family. CellSensor SBE-bla HEK 293T cell line (Life Technologies, Carlsbad, CA), responsive to TGF-beta was used to screen Tox21 10K compound library for identification of agonists/antagonists of the Smad signaling pathway. This cell line contains a beta-lactamase reporter gene under control of the Smad binding element (SBE) stably integrated into HEK 293T cells.
Tox21 Assay Protocol Summary: SBE-bla HEK 293T cells were dispensed at 4,000/well in 6 uL of assay medium into black wall/clear-bottom 1536-well plates using a Multidrop Combi (ThermoFisher Scientific, Waltham, MA) dispenser. After the assay plates were incubated at 37 C and 5% CO2 for an overnight, 23 nL of compounds dissolved in DMSO, positive controls or DMSO only was transferred to the assay plate by a Pintool station (Kalypsys, San Diego, CA). The assay plates were incubated at 37 C and 5% CO2 for 5 hr. One uL of LiveBLAzer B/G FRET substrate (Life Technologies) was added using a Flying Reagent Dispenser (Aurora Discovery, San Diego, CA) and the plates were incubated at room temperature for 2 hr. Fluorescence intensity (405 nm excitation, 460 nm and 530 nm emissions) was measured using an Envision plate reader (PerkinElmer, Shelton, CT).
Potency is the fitted concentration of half-maximal effect.

| SMILES | Potency | activation |
| --- | --- | --- |
| Nc1ccc(-c2ccc(N)cc2)cc1 | inactive | – |
| CCNc1nc(Cl)nc(NCC)n1 | inactive | – |
| O=C(O)C(Cl)(Cl)Cl | inactive | – |
| O=[N+]([O-])O | inactive | – |
| CCCCCCCCCCCCCC[P+](CCCCCC)(CCCCCC)CCCCCC | – | -2.9% (inactive) |
| CCn1cc[n+](C)c1C | inactive | – |
| COCC(=O)N(c1c(C)cccc1C)C(C)C(=O)OC (stereo not given) | inactive | – |
| O=S(=O)(O)O | inactive | – |
| Nc1ccccc1 | inactive | – |
| CCCC[n+]1ccc(C)cc1 | inactive | – |
| CC[N+](CC)(CC)CC | inactive | – |
| CCCCCCCCCCCCn1cc[n+](C)c1 | – | -3.09% (inactive) |
| O=C(O)C(Cl)Cl | inactive | – |
| CCCCCCCCCCCCCCCCn1cc[n+](C)c1 | – | 0% (inactive) |
| O=[N+]([O-])c1ccccc1O | inactive | – |
| CC(Cl)(Cl)C(=O)O | inactive | – |
| Nc1ccc(-c2ccc(N)c(Cl)c2)cc1Cl | inactive | – |
| O=C(O)CCl | inactive | – |
| OCCOc1ccccc1 | inactive | – |
| CCCC[N+]1(C)CCCC1 | inactive | – |

| SMILES | Potency | activation |
| --- | --- | --- |
| COP(=O)(OC)C(O)C(Cl)(Cl)Cl (stereo not given) | inactive | – |
| CC[N+]1(C)CCCC1 | inactive | – |
| O=c1nc(O)n(Cl)c(=O)n1Cl | inactive | – |
| Nc1ccc(Cl)cc1 | inactive | – |
| Cc1cc(-c2ccc(N)c(C)c2)ccc1N | inactive | – |
| CCC[N+]1(C)CCCC1 | inactive | – |
| O=c1[nH]c(=O)n(Cl)c(=O)n1Cl | inactive | – |
| N#CS | inactive | – |
| CCCCCC[n+]1ccccc1 | inactive | – |
| C1CCC(NC2CCCCC2)CC1 | inactive | – |
| CCCCCCn1cc[n+](C)c1 | inactive | – |
| CCCC[n+]1cccc(C)c1 | inactive | – |
| CCCC[n+]1ccccc1C | inactive | – |
| CCCCCCCCCCCCOS(=O)(=O)O | inactive | – |
| C[N+](C)(C)Cc1ccccc1 | 48.7 µM (active) and inactive | – |
| COP(=O)(OC)OC=C(Cl)Cl | inactive | – |
| O=C(O)c1nc(Cl)ccc1Cl | inactive | – |
| CCCCCCCCCCn1cc[n+](C)c1 | inactive | – |
| CC[n+]1ccccc1 | inactive | – |
| CNC | inactive | – |
